This is one part of a sample in which hits are shown more often than they occur.
NOMO-1 viab = STK33 inhibitor candidate reducing NOMO-1 cell viability. inhibition, % (no concentration beside the values). NOMO-1 AML viability, CellTiter-Glo luminescence, 72 h. AID 2330. 37,000 tested, 7.5% active; in the data active = inhibition above about 80%; inconclusive = no clear call, values can overlap the other calls
PD-1 reversal = reversal of PD-1 mediated T-cell inhibition; primary human CD4 T cells, PD-L1 beads, CellTiter-Glo 96 h; activation, % (no concentration beside the values); 29,000 tested, under 10 active; AID 2316; call rule not given here
STK33 kin inh = inhibitors of human STK33 kinase; Q9BYT3; ADP-Glo luminescence, MBP substrate; inhibition, % at 12.5 µM; 27,000 tested, 0.44% active; AID 2322; in the data active = inhibition above about 20%; inconclusive = no clear call, values can overlap the other calls
Target sequence (Q9BYT3 whole entry, looked up): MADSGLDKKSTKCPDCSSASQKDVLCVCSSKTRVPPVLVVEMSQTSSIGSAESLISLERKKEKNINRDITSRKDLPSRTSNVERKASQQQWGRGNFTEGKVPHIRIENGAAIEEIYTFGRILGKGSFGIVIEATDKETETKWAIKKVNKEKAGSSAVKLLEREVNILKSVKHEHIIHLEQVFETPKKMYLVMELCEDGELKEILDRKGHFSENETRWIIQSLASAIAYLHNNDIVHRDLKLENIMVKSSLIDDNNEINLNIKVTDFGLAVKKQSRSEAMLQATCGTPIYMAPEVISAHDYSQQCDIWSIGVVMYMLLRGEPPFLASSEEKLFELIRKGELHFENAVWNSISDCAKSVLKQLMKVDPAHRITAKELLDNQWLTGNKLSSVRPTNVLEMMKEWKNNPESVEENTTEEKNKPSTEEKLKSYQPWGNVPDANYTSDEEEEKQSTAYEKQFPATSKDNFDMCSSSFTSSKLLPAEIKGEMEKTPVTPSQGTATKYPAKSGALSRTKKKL
Numbers stand for hits; . = inactive; ? = inconclusive; / = not tested or not shown.

SMILES | NOMO-1 viab | PD-1 reversal | STK33 kin inh
CCC1(COC(NC(=O)c2ccc(Cl)cc2Cl)(C(F)(F)F)C(F)(F)F)COC1 | . | . | .
COc1ccc(NC(=O)Nc2ccc3c(c2)CC(=O)N([C@H](C)CO)C[C@@H](C)[C@@H](CN(C)Cc2ccc(-c4ccccc4)cc2)O3)cc1 | 112 | . | /
C[C@H](CO)N1C[C@H](C)[C@H](CN(C)Cc2ccc(C(=O)Nc3ccccc3N)cc2)Oc2ccc(NC(=O)Nc3cccc4ccccc34)cc2C1=O | ? | . | /
C[C@@H]1CN([C@@H](C)CO)C(=O)c2cccc(NC(=O)c3cnccn3)c2O[C@@H]1CN(C)Cc1ccc(C(=O)O)cc1 | . | . | /
C=CS(=O)(=O)c1ccc(OC)c(N)c1 | 120 | . | .
CC(C)NC(=O)Nc1ccc2c(c1)C(=O)N([C@H](C)CO)C[C@H](C)[C@H](CN(C)Cc1ccc(C(=O)Nc3ccccc3N)cc1)OCCCC[C@@H](C)O2 | . | . | /
O=C(CSc1nc2ccccc2c(=O)n1Cc1ccccc1)c1cc2ccccc2o1 | . | . | .
Cc1cccc(NS(=O)(=O)c2cc(C(=O)Nc3ccccc3C(=O)N3CCOCC3)ccc2Cl)c1 | . | . | .
COc1ccc(OCC(=O)Nc2cc(-c3nnc(OC)c4ccccc34)ccc2N2CCCCC2)cc1 | 89 | . | .
C[C@H](CO)N1C[C@H](C)[C@@H](CN(C)Cc2ccc(C(F)(F)F)cc2)Oc2c(NC(=O)Nc3ccc4c(c3)OCO4)cccc2C1=O | 105 | . | /
Cc1ccc(-n2c(SCC(=O)Nc3sc4c(c3C#N)CCCC4)nnc2-c2ccccc2)cc1 | . | . | .
Cc1ccc(S(=O)(=O)Nc2ccc(C(=O)Nc3cccc(N(C)S(C)(=O)=O)c3)cc2)cc1 | . | . | .
Cc1cc(Br)ccc1NC(=O)CN(C)S(=O)(=O)c1ccc(Cl)cc1 | . | . | .
O=c1c2ccccc2c(C=Nc2cccc(C(F)(F)F)c2)c(O)n1-c1ccccc1 | 106 | . | /
Cc1ccc(S(=O)(=O)NCC(=O)Nc2ccc(I)cc2)cc1 | . | . | .
CC(Oc1ccc(Cl)cc1Cl)C(=O)Nc1nnn(C)n1 (stereo not given) | . | . | .
C[C@H]1CN([C@@H](C)CO)C(=O)Cc2cc(NC(=O)c3ccncc3)ccc2O[C@H]1CN(C)Cc1ccc(-c2ccccc2)cc1 | 89 | / | .
Cc1noc(C)c1NC(=O)Nc1ccc2c(c1)C(=O)N([C@H](C)CO)C[C@H](C)[C@H](CN(C)Cc1ccc(C(=O)Nc3ccccc3N)cc1)O2 | . | . | /
C[C@@H]1CN([C@@H](C)CO)C(=O)c2cc(NC(=O)Cc3cn(C)c4ccccc34)ccc2O[C@@H]1CN(C)Cc1ccncc1 | . | . | .
C[C@@H]1CN([C@@H](C)CO)C(=O)c2cccc(NC(=O)Nc3ccc(C(F)(F)F)cc3)c2O[C@@H]1CN(C)C(=O)Nc1ccccc1 | 111.7 | . | /
Cc1cccc(C(C)C)c1NC(=O)CN(C1CCCCC1)S(C)(=O)=O | . | . | .
COc1ccccc1NC(=O)CN(c1ccc(F)cc1)S(C)(=O)=O | . | . | .
C[C@@H]1CN([C@H](C)CO)C(=O)c2cccc(NC(=O)Nc3ccc(F)cc3)c2O[C@H]1CN(C)Cc1ccc2c(c1)OCO2 | 97 | . | /
Cc1ccccc1N1C(=O)CC(SCC(=O)Nc2ccccc2)C1=O (stereo not given) | . | / | .
C[C@H]1CN([C@@H](C)CO)C(=O)Cc2cc(NC(=O)C3CC3)ccc2O[C@H]1CN(C)Cc1ccc(C(=O)Nc2ccccc2N)cc1 | 127.5 | . | /
SMILES | NOMO-1 viab | PD-1 reversal | STK33 kin inh
C[C@H](CO)N1C[C@H](C)[C@@H](CN(C)Cc2ccc(C(=O)Nc3ccccc3N)cc2)Oc2ccc(NS(=O)(=O)c3ccc(Cl)cc3)cc2C1=O | . | . | /
CC(=O)N(c1ccc2oc3c(c2c1)CCCC3)S(=O)(=O)c1cccc2cccnc12 | . | . | .
C[C@H]1CN([C@@H](C)CO)C(=O)c2cccc(NC(=O)c3ccc(-c4nccs4)cc3)c2O[C@H]1CN(C)Cc1ccc(Cl)c(Cl)c1 | 102.3 | / | /
O=C(Cn1ccc([N+](=O)[O-])n1)Nc1cc(F)ccc1F | . | . | .
C[C@H]1CN([C@@H](C)CO)C(=O)Cc2cc(NS(=O)(=O)c3ccccc3)ccc2O[C@@H]1CN(C)Cc1ccccc1 | . | . | .
CC(C)(C)NC(=O)CSc1ccc(Cl)cc1 | . | . | .
COc1ccc(NC(=O)Nc2cccc3c2O[C@H](CN(C)Cc2ccc4c(c2)OCO4)[C@H](C)CN([C@H](C)CO)C3=O)cc1 | . | . | /
N#CCC(=O)NCc1cccs1 | . | . | /
COC(=O)CNC(=O)c1cc(-c2ccccn2)nc2ccc(Cl)cc12 | . | / | .
COc1ccccc1N(CC(=O)N1CCN(C)CC1)S(C)(=O)=O | . | . | .
FC(F)(F)c1ncncc1-c1nnnn1-c1ccccc1 | . | . | /

Compound activity: PubChem, Broad Institute
